# An excerpt weighted towards active compounds, which were near 2.8% of everything screened.
# HttQ103 aggreg = inhibitors of mutant huntingtin aggregate formation in PC12 cells; AID 1688; Potency, µM (doses to about 46.1 µM), inactives show at the top dose activity change, negative = inhibition, usual class: inhibitors; PC12 HttQ103-GFP aggregates, Acumen cytometry, 40 h; hit rate 1.1% among 220,000; note: % is set by controls: 0 for no effect and ±100 for the full control effect; nearly all actives have a fitted effect of over 60% in size
#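 Quantitative HTS on tebufenozide-induced (100 nM) PC12 cells stably expressing polyQ103 Huntingtin exon 1–GFP. Reduction of bright GFP aggregates, detected by laser scanning cytometry after lysis, identified actives across the titration.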
# HepG2 tox = HepG2 cytotoxicity, counter-screen for TGF-b inhibitors; hit rate 0.76% among 410,000; HepG2 CAGA-GFP viability, ATP luminescence, 18 h; Potency, µM (series often up to 46.1 µM), for the others: at the top dose activity change, negative = cytotoxicity, actives largely listed as cytotoxic
#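 HepG2 CAGA-GFP cells (1000/well, DMEM with 1% FBS) received compound, then TGF-beta at 500 pg/mL final, and were incubated 18 hours at 37 degrees C. Viability was read by CellTiter-Glo luminescence. Media-only wells were set as complete cell-killing and DMSO as no toxicity.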
# HTT ATP protect = Huntington cell model cytoprotection by ATP luminescence; PC12 HTT-Q103 induced, cytoprotection, ATP luminescence, 40 h; Potency, µM (titrated, usually from 56.4 µM), inactives show cytoprotection (ATP increase), usual class: activators; hit rate 0.14% among 230,000; note: % of control where 0% means no effect; nearly all actives have a fitted effect of over 45% in size
#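 Readout: ATPlite luminescence (ATP level). Model: stable PC12, inducible Htt exon1 Q103-GFP. Inducer: tebufenozide, 100 nM final. Compounds: dose series. No G418 in medium.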
# ATXN2 expr inh = ATXN2 expression inhibition; HEK-293 ATXN2-luciferase reporter, luminescence, 24 h; Potency, µM (titrated, usually from 57 µM), without a hit: at the top dose activity change, negative = inhibition, actives largely listed as inhibitors; hit rate 0.72% among 360,000; AID 1745845; note: % is set by controls: 0 for no effect and ±100 for the full control effect; nearly all actives have a fitted effect of over 55% in size
#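 qHTS (up to 57 uM final) was run with 24 h compound exposure of reporter cells at 37 °C. Each well was multiplexed: SteadyGlo luminescence measured ATXN2-luciferase expression after a fluorogenic Gly-Phe-AFC viability readout (25 uM final).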
# TGFb inhibitor = TGF-b pathway inhibition; hit rate 1.2% among 410,000; Potency, µM (titrated, usually from 46.1 µM), for the others: at the top dose activity, negative = inhibition, most hits filed as inhibitors; AID 588855; HepG2 CAGA-GFP TGF-b/SMAD3 reporter, GFP fluorescence, 18 h; TGF-beta stimulated, 500 pg/mL final; note: % is set by controls: 0 for no effect and ±100 for the full control effect; nearly all actives have a fitted effect of over 65% in size
#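 HEPG2 CAGA-GFP cells (1000/well, DMEM with 1% FBS) were pre-incubated 2 h at 37 degrees C, given compound by pin tool, then stimulated with TGF-beta at 500 pg/mL final for 18 h before per-cell GFP fluorescence imaging.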
# ATXN viability = reduces viability in counter-screen for ATXN expression inhibitors | AID 651635 | Potency, µM (titrated, usually from 56.7 µM), hits mostly cytotoxic | S2 cells (HEK-293 line with an ATXN2-luciferase reporter) viability, CellTiter-Fluor protease fluorescence, 24 h | hit rate 0.49% among 400,000; note: nearly all actives have a fitted effect of over 40% in size
# * marks the source's active call; other numbers are inactive results; i = inactive; ? = inconclusive; / = no result given; ! = a repeat was not active; [ ] = dose if it differs, or a comment. Calls come from the whole dose curve; as a rule, active = well fitted curve in the direction sought with a large enough effect; inconclusive = small, poorly fitted or top-dose-only effect, or another doubt; inactive = no such curve, though single readings can be large; an effect the other way counts as inactive or inconclusive. Potency is the fitted concentration of half-maximal effect.
SMILES,HttQ103 aggreg,HepG2 tox,HTT ATP protect,ATXN2 expr inh,TGFb inhibitor,ATXN viability
Cc1cc(SCC(=O)N/N=C/c2ccc(O)cc2O)c(C)cc1Br,7.9µM*,-21%,-26%,18µM*,0%,i
CCOC(=O)N(C)c1c(CC)nc2c(OCc3ccc(F)cc3)cccn12,/,2%,/,-29%,-11%,i
COc1ncc2nc(-c3ccccc3)c(=O)n(-c3ccccc3)c2n1,/,/,-34%,/,/,/
Cc1ccc(OCC(=O)Nc2ccc(Cl)cc2)c(-n2nc3ccccc3n2)c1,29%,-36%,11%,35µM*,5%,/
Cc1ccc(-c2nc(-c3ccccn3)no2)cc1,-4%,13µM*,-101%,2µM*,-1%,i
O=S(=O)(NCCc1csc(-c2ccc(F)cc2)n1)c1ccc(Cl)cc1,/,-24%,/,16µM*,?,?
C#CCOCCOCCOCCNc1nc(N2CCN(C(=O)CCCCCCCCCCNC(=O)Cn3cc(CCCCCN)nn3)CC2)nc(N2CCN(C(=O)CCCCCCCCCCNC(=O)[C@H]([C@@H](C)CC)n3cc(CCCCN=C(N)N)nn3)CC2)n1,/,-102%,/,20µM*,?,16µM*
CC#C[C@]1(O)CC[C@H]2[C@@H]3CCC4=CC(=O)CCC4=C3[C@@H](c3ccc(N(C)C)cc3)C[C@@]21C,?,-23%,-82%,15µM*!,0%,i
Cc1oc(-c2ccccc2NC(=O)c2ccccc2)nc1CNC(=O)c1cccc(-n2cccn2)c1,/,/,/,/,/,i
CCOC(=O)c1ccccc1NC(=O)CSc1nc2ncccc2o1,/,2µM*,/,8%,-1%,i
Cc1c(Cl)cccc1-n1c(SCC(=O)NCc2ccccc2)nc2n[nH]c(C)c2c1=N,/,-60%,/,/,11µM*,/
Cc1ccccc1OCc1nc(-c2ccc(NC(=O)c3ccco3)cc2)no1,14%,-24%,34%[10 µM],-3%,-1%,?
CCOC(=O)c1c(C(F)(F)C(F)(F)C(F)(F)C(F)(F)F)n[nH]c1C,1%,13µM*,3%[10 µM],-14%,?,i
C#CCCCO/N=C1/C[C@@H](O)[C@@H](O)[C@@H]2[C@@H]3C(=O)N(Cc4ccc5c(c4)OCO5)C(=O)[C@H]3CC[C@H]12,/,/,-7%[10 µM],/,/,/
CCCCCCCn1ccc(O)c(CC(=O)OC)c1=O,20%,9%,-4%[10 µM],-22%,10%,i
O=C(O)c1ccc2c(c1)nc(Nc1cccc(Cl)c1)c1ccncc12,/,/,/,9.7µM*,/,/
Fc1ccc(C2CCNCC2COc2ccc3c(c2)OCO3)cc1 (stereo not drawn),/,11µM*,/,?,?,?
CCOC(=O)N1CCN(Cc2cc(Cl)c3cccnc3c2O)CC1,?,-19%,-71%[10 µM],3.5µM*,?,?
Cc1ccc(Nc2cc(C)nc3nc(Cc4ccc(Cl)cc4)nn23)cc1,/,-58%,/,14µM*,4µM*,/
O=C(/C=C/c1ccccc1)NC(NC(=S)Nc1cc(Cl)ccc1Cl)C(Cl)(Cl)Cl (stereo not drawn),2.8µM*,-7%,-31%,?,2.2µM*,?
O=S(=O)(NCc1nnc2n1CCN(Cc1ccccc1Cl)CC2)c1ccccc1,/,/,/,/,/,i
Cc1cccc(N2CCN(CCCNC(=O)C3CCCN(c4ncnc5c4nc4n5CCCCC4)C3)CC2C)c1 (stereo not drawn),/,-21%,/,25µM*,?,18µM*
COc1ccc(NC(=O)Nc2nc(C(N)Cc3ccc(C(F)(F)F)cc3)cs2)cc1 (stereo not drawn),/,10µM*,/,?,11µM*,i
CCc1ccc(NC(=O)C(CC)Sc2nc3cc4c(cc3c(=O)n2Cc2ccco2)OCO4)cc1 (stereo not drawn),?,-42%,-3%[10 µM],?,0%,?
O=C(Nc1cccc(S(=O)(=O)Nc2ccc(Cl)cc2)c1)c1ccc(Cl)nc1,?,-41%,26%[10 µM],?,14µM*,?
SMILES,HttQ103 aggreg,HepG2 tox,HTT ATP protect,ATXN2 expr inh,TGFb inhibitor,ATXN viability
N#C/C(=C(/O)c1ccc(-c2cccc([N+](=O)[O-])c2)o1)c1nc2ccccc2s1,11µM*,-72%,-136%,23%,13µM*,i
CCOC(=O)CN(C)C(=O)c1cnn(-c2ncc3c(n2)-c2ccccc2CCC3)c1C,/,/,/,/,/,i
O=[N+]([O-])c1cc(Cc2cc([N+](=O)[O-])c3cccnc3c2O)c(O)c2ncccc12,/,/,-18%[10 µM],/,/,/
CC(C)(C)c1ccc(C(=O)N2CCCCCC2=O)cc1,-16%,-20%,-11%[10 µM],6.3µM*,13%,i
CC(C)C(N)c1csc(Nc2cc(Oc3ccccc3)ncn2)n1 (stereo not drawn),/,-16%,/,-13%,-16%,?
COc1ccccc1NC(=O)Nc1nc(C(N)Cc2ccc(C(F)(F)F)cc2)cs1 (stereo not drawn),/,20µM*,/,-1%,?,/
COc1ccccc1N1C(=O)C=C(Sc2nc(C)cc(C)n2)C1=O,5%[9.22 µM],11µM*,-8%[10 µM],-28%,11µM*,i
O=C(NCC(c1ccco1)N1CCc2ccccc21)C(=O)Nc1ccccc1F (stereo not drawn),/,-17%,/,-12%,?,i
C#CCOCCOCCOCCNc1nc(N2CCN(C(=O)CCCCCCCCCCNC(=O)[C@H](CO)n3cc(CCCSC)nn3)CC2)nc(N2CCN(C(=O)CCCCCCCCCCNC(=O)[C@H](CCCN=C(N)N)n3cc(C[C@@H](C)CC)nn3)CC2)n1,/,10µM*,/,11µM*,?,11µM*
C=C(C(C)=O)C(O)c1cccc(Br)c1 (stereo not drawn),/,/,18%,/,/,/
COc1cccc(-c2csc(N3CCN(C(=O)Nc4ccccc4Cl)CC3)n2)c1,6%[9.22 µM],0%,15%[10 µM],/,-17%,i
CCOC(=O)NC1CCc2cc(OC)c(OC)c(OC)c2-c2ccc(SC)c(=O)cc21 (stereo not drawn),/,12%,/,-3%,0%,?
CCC(Sc1nncn1C)C(=O)Nc1ccccc1OC (stereo not drawn),6%,-1%,14µM*,-2%,7%,i
Cc1occc1C(=O)Nc1cccnc1,22µM*,-7%,0%[0.074 µM],11%,8%,i
Cc1ccc(CNC(=O)CCSCc2cnn(-c3ccccc3)c2-n2cccc2)cc1,/,-31%,/,/,?,/
NC(=S)NS(=O)(=O)c1ccc(N)cc1,26%,/,37%,/,/,/
Cc1ccc(C(=O)Nc2ccc(S(=O)(=O)N3CCCC3)cc2)o1,/,5%,/,2%,0%,i
